# Experimental data from PMC7862700, “An all-to-all approach to the identification of sequence-specific readers for epigenetic DNA modifications on cytosine”.
# Legend:
# Test in all cases: DAPPL (digital affinity profiling via proximity ligation, sequencing); 10 mM Tris-HCl pH 7.5, 50 mM NaCl, 1 mM DTT, 4% glycerol, room temperature, 30 min; GST-TFs on glutathione beads, 16-mer random dsDNA library, 0.1% formaldehyde crosslink after washing; high values mean tight binding
# FLI1 = target: T1, FLI1 (Homo sapiens, UniProt Q01543 1-452); settings: protein: recombinant; tags: N-terminal GST; dsDNA, one strand shown
# T1 sequence: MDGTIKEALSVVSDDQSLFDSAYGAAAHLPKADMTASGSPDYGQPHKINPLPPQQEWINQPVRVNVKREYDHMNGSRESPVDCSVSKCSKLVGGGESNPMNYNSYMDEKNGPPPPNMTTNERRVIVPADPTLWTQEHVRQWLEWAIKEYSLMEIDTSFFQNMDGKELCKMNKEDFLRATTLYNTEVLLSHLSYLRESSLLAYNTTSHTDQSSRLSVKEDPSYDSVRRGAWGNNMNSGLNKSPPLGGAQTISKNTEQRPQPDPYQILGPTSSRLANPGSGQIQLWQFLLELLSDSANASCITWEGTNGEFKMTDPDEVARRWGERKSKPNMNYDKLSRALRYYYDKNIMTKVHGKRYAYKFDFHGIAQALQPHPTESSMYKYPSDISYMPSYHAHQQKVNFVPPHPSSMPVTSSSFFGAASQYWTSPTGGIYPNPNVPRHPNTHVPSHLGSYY
# Method in brief: (§1)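 In yeast, human transcription factors were expressed with a GST fusion, then pulled down on glutathione beads and given DNA barcodes. Pooled with a tag-only sample, they were exposed to 200 nmole of a 16-mer random double-stranded DNA library (Tris/NaCl/DTT/glycerol buffer, room temperature, 30 min), washed, crosslinked with 0.1% formaldehyde, proximity-ligated using BsaI/T4 ligase for 1 h at 37 °C, PCR-amplified and read on an Illumina NextSeq500. Each hexamer's frequency of reads for a factor, divided by the matching frequency for the tag-only sample, gives the binding signal.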
# ELK1 = target: T2, ELK1 (Homo sapiens, UniProt P19419 1-428); settings: protein: recombinant; tags: N-terminal GST; dsDNA, one strand shown
# T2 sequence: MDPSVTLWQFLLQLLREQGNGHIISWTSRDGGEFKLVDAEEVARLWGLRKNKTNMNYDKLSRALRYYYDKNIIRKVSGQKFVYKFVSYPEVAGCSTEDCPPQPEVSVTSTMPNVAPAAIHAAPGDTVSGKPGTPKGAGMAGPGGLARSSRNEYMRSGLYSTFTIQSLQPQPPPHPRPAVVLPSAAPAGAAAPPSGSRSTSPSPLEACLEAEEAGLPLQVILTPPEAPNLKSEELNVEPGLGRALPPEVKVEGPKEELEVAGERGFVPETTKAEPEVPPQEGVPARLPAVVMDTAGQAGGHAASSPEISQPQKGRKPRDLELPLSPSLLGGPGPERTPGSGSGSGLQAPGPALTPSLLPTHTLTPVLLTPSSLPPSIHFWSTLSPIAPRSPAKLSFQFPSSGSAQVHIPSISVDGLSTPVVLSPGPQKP
# Method in brief: as §1
# GABPA = target: T3, GABPA (Homo sapiens, UniProt Q06546 1-454); settings: protein: recombinant; tags: N-terminal GST; dsDNA, one strand shown
# T3 sequence: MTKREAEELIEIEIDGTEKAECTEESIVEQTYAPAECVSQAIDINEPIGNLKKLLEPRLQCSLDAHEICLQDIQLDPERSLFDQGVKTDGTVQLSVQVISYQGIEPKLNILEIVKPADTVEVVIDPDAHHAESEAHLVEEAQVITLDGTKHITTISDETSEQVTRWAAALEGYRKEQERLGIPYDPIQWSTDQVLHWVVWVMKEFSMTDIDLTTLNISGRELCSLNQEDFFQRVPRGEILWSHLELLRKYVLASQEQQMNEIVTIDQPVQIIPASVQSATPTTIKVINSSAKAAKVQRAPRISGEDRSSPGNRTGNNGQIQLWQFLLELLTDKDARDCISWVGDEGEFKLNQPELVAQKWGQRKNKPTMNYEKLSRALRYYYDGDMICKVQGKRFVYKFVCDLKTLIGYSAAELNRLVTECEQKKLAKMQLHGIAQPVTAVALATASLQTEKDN
# Method in brief: as §1
# ERG = target: T4, ERG (Homo sapiens, UniProt P11308 1-479); settings: protein: recombinant; tags: N-terminal GST; dsDNA, one strand shown
# T4 sequence: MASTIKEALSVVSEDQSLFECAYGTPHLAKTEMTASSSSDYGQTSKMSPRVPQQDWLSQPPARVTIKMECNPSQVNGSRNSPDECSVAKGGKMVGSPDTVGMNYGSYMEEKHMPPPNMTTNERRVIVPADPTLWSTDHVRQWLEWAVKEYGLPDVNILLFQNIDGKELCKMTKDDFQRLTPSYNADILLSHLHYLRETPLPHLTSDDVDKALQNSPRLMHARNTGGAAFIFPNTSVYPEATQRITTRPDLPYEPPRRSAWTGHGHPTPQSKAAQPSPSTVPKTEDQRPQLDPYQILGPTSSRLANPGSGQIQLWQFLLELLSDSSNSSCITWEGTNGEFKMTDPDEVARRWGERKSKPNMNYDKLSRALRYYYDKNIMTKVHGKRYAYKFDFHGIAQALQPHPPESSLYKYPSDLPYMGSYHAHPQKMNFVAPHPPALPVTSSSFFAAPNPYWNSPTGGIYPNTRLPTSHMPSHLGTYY
# Method in brief: as §1
# ELF1 = ELF1 (Homo sapiens, UniProt P32519 1-619); settings: protein: recombinant; tags: N-terminal GST; dsDNA, one strand shown
# Method in brief: as §1
# EHF = target: T5, EHF (Homo sapiens, UniProt Q9NZC4 1-300); settings: protein: recombinant; tags: N-terminal GST; dsDNA, one strand shown
# T5 sequence: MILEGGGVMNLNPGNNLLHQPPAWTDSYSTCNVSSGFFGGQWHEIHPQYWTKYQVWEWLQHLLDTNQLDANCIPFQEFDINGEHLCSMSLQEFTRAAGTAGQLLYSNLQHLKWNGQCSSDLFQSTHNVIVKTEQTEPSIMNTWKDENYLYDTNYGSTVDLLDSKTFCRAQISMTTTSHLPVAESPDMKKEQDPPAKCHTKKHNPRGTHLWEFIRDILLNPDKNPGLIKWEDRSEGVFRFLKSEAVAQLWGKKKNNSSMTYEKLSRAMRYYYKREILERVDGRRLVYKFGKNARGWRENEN
# Method in brief: as §1
# SPI1 = SPI1 (Homo sapiens, UniProt P17947 1-270); settings: protein: recombinant; tags: N-terminal GST; dsDNA, one strand shown
# Method in brief: as §1
# SPIB = SPIB (Homo sapiens, UniProt Q01892 1-262); settings: protein: recombinant; tags: N-terminal GST; dsDNA, one strand shown
# Method in brief: as §1
# ELK3 = target: T6, ELK3 (Homo sapiens, UniProt P41970 1-407); settings: protein: recombinant; tags: N-terminal GST; dsDNA, one strand shown
# T6 sequence: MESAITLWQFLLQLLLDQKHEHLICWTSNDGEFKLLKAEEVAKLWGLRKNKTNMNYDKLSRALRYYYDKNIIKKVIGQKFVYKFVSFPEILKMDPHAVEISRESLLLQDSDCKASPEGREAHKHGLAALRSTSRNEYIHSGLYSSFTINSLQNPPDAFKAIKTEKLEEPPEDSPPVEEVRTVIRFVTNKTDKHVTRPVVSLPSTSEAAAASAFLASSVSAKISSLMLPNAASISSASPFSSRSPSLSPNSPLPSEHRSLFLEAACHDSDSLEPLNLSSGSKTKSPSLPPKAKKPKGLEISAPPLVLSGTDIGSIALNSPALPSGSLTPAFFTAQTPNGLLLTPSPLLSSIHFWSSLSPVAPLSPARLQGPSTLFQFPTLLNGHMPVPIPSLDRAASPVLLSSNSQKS
# Method in brief: as §1
# FEV = target: T7, FEV (Homo sapiens, UniProt Q99581 1-238); settings: protein: recombinant; tags: N-terminal GST; dsDNA, one strand shown
# T7 sequence: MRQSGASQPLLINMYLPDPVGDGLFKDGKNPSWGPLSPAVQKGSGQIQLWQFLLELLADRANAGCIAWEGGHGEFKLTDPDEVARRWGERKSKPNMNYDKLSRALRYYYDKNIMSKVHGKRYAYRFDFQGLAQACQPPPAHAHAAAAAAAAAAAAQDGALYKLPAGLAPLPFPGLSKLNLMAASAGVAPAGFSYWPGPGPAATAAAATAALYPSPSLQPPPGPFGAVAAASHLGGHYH
# Method in brief: as §1
# ETV5 = ETV5 (Homo sapiens, UniProt P41161 1-510); settings: protein: recombinant; tags: N-terminal GST; dsDNA, one strand shown
# Method in brief: as §1
# HSF1 = HSF1 (Homo sapiens, UniProt Q00613 1-529); settings: protein: recombinant; tags: N-terminal GST; chain copies: 3; dsDNA, one strand shown
# Method in brief: as §1
# SPIC = target: T8, SPIC (Homo sapiens, UniProt Q8N5J4 1-248); settings: protein: recombinant; tags: N-terminal GST; dsDNA, one strand shown
# T8 sequence: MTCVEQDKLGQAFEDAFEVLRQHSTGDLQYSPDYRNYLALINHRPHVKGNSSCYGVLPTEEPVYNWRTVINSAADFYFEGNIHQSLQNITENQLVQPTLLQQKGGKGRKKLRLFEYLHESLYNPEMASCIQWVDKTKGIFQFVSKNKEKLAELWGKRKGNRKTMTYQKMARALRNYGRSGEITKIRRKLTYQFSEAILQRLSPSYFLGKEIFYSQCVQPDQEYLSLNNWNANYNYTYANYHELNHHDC
# Method in brief: as §1
# ELF4 = ELF4 (Homo sapiens, UniProt Q99607 1-663); settings: protein: recombinant; tags: N-terminal GST; dsDNA, one strand shown
# Method in brief: as §1
# ELK4 = target: T9, ELK4 (Homo sapiens, UniProt P28324-2 1-405); settings: protein: recombinant; tags: N-terminal GST; dsDNA, one strand shown
# T9 sequence: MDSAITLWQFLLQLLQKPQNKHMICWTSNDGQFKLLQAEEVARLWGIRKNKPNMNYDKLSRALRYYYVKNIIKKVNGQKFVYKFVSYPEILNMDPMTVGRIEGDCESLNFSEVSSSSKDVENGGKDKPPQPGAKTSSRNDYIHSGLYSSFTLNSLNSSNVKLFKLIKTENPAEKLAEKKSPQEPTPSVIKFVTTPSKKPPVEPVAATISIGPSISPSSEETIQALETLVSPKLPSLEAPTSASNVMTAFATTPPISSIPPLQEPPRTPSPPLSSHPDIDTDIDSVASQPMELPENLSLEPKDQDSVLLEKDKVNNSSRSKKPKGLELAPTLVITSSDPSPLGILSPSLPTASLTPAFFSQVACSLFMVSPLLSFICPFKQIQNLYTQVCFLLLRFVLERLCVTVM
# Method in brief: as §1
# ETV2 = target: T10, ETV2 (Homo sapiens, UniProt O00321 1-342); settings: protein: recombinant; tags: N-terminal GST; dsDNA, one strand shown
# T10 sequence: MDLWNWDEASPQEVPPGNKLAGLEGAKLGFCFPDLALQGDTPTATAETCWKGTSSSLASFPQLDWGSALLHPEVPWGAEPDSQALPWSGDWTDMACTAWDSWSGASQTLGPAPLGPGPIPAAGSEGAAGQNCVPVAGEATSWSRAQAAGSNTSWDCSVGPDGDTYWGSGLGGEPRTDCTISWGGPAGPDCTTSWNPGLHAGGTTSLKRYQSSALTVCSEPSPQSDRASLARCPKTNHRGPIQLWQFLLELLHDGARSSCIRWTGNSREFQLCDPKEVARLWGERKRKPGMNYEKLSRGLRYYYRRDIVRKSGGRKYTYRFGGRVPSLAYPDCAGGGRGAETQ
# Method in brief: as §1
# ELF3 = target: T11, ELF3 (Homo sapiens, UniProt P78545 1-371); settings: protein: recombinant; tags: N-terminal GST; dsDNA, one strand shown
# T11 sequence: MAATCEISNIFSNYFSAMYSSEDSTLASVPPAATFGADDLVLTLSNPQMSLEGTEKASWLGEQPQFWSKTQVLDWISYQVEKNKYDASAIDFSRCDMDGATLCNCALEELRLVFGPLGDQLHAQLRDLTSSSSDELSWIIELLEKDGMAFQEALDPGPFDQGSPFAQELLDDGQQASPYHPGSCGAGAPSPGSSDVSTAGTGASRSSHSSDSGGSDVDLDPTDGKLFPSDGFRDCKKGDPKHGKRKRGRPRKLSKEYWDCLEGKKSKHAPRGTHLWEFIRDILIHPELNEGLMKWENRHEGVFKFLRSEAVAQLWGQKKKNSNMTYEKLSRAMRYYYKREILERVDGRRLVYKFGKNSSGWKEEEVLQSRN
# Method in brief: as §1
# CRX = CRX (Homo sapiens, UniProt O43186 1-299); settings: protein: recombinant; tags: N-terminal GST; dsDNA, one strand shown
# Method in brief: as §1
# ETV1 = ETV1 (Homo sapiens, UniProt P50549 1-477); settings: protein: recombinant; tags: N-terminal GST; dsDNA, one strand shown
# Method in brief: as §1
# Chain of HSF1 (Q00613 whole entry): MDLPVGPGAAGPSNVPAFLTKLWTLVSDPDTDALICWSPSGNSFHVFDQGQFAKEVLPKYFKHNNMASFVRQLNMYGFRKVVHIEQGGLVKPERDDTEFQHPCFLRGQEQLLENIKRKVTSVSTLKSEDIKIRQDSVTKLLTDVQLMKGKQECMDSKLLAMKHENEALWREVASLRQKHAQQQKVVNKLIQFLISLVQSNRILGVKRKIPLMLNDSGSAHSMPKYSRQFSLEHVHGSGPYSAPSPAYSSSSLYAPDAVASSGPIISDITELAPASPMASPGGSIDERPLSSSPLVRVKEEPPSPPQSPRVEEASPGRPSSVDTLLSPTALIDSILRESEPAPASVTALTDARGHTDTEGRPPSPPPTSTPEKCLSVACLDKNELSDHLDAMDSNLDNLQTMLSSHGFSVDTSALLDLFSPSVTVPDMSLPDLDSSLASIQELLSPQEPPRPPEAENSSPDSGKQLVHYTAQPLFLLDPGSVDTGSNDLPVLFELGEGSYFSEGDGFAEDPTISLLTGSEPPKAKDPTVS
# Chain of SPIB (Q01892 whole entry): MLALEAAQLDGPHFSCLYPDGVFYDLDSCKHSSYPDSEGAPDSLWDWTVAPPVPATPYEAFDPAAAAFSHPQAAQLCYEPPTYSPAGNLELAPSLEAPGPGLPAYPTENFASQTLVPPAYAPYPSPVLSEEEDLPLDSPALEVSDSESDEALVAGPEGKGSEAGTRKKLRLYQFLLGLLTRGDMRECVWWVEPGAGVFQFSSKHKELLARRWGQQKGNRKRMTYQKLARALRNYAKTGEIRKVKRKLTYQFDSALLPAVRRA
# Chain of ETV5 (P41161 whole entry): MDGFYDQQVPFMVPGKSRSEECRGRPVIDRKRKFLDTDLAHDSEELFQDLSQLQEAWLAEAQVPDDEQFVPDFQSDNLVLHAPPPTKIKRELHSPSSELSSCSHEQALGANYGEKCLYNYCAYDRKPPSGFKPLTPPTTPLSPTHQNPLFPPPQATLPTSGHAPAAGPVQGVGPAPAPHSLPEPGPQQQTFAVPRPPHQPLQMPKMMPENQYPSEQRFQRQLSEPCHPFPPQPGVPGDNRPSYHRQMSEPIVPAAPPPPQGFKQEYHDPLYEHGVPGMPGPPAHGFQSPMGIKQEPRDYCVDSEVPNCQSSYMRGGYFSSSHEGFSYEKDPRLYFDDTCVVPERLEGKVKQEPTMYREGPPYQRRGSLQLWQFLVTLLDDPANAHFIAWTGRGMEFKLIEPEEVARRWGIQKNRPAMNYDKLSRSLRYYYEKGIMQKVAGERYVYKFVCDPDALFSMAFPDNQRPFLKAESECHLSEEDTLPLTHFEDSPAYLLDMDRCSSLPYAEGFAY
# Chain of CRX (O43186 whole entry): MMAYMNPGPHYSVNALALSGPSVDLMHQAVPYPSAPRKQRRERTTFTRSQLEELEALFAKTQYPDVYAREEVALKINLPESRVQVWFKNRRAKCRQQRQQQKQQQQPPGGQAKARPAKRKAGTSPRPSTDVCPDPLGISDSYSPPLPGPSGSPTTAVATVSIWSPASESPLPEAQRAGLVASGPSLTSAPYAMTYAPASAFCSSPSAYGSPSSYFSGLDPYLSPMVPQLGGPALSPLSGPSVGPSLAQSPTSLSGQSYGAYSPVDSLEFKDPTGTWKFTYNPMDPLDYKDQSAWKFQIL
# Chain of ELF4 (Q99607 whole entry): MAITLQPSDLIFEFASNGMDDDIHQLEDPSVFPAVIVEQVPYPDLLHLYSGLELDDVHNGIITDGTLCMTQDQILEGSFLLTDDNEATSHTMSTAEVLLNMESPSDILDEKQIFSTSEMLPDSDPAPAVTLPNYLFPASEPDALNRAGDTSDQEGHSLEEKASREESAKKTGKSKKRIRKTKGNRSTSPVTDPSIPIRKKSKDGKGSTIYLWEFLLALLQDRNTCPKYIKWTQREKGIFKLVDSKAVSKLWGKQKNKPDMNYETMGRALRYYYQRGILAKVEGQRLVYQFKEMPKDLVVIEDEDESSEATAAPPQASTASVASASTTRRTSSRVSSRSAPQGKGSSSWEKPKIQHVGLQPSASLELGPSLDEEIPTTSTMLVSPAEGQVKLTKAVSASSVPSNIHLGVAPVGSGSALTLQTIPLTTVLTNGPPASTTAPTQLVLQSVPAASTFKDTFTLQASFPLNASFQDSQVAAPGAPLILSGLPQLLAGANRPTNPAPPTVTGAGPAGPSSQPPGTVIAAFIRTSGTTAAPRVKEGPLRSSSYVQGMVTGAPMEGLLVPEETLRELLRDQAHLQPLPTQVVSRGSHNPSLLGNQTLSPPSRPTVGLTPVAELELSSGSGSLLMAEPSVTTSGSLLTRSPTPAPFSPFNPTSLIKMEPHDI
# Chain of ELF1 (P32519 whole entry): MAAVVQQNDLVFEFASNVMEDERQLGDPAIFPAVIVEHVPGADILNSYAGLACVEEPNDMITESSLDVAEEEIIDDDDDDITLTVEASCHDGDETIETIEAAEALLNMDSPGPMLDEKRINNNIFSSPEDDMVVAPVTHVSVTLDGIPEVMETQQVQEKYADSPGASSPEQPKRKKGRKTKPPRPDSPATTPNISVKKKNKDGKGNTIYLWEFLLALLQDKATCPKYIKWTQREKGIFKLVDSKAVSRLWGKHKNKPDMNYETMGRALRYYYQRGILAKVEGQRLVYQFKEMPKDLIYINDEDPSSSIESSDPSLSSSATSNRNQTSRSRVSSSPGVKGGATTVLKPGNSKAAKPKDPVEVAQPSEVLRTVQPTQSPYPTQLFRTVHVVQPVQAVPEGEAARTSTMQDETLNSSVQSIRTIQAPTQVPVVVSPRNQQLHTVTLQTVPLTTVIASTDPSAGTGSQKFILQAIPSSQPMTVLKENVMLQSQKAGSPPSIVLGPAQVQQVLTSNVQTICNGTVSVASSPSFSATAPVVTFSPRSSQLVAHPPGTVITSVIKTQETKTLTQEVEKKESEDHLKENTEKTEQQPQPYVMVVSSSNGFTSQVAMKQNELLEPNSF
# Chain of ETV1 (P50549 whole entry): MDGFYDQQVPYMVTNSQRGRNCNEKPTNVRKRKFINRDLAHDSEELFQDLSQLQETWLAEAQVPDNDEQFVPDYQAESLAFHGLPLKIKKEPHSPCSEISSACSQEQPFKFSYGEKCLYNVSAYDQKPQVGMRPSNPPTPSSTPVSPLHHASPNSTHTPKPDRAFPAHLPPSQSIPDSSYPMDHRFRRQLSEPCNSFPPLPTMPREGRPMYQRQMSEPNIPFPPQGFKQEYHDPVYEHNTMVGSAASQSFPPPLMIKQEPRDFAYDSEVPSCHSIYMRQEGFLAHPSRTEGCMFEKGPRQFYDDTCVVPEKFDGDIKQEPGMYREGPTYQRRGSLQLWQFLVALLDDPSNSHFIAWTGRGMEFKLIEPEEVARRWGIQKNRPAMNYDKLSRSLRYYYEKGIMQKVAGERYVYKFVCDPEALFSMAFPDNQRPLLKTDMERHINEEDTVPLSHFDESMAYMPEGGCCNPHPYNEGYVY
sequence,measurement,setting,value
TTAACT,binding signal,FLI1,"1.18 fold enrichment (6-mer frequency, TF over GST control)"
same,binding signal,ELK1,"1.14 fold enrichment (6-mer frequency, TF over GST control)"
same,binding signal,GABPA,"1.15 fold enrichment (6-mer frequency, TF over GST control)"
same,binding signal,ERG,"1.17 fold enrichment (6-mer frequency, TF over GST control)"
same,binding signal,ELF1,"1.27 fold enrichment (6-mer frequency, TF over GST control)"
same,binding signal,EHF,"1.1 fold enrichment (6-mer frequency, TF over GST control)"
same,binding signal,SPI1,"1.23 fold enrichment (6-mer frequency, TF over GST control)"
same,binding signal,SPIB,"1.21 fold enrichment (6-mer frequency, TF over GST control)"
same,binding signal,ELK3,"1.19 fold enrichment (6-mer frequency, TF over GST control)"
same,binding signal,FEV,"1.25 fold enrichment (6-mer frequency, TF over GST control)"
same,binding signal,ETV5,"1.2 fold enrichment (6-mer frequency, TF over GST control)"
same,binding signal,HSF1,"1.79 fold enrichment (6-mer frequency, TF over GST control)"
same,binding signal,SPIC,"1.36 fold enrichment (6-mer frequency, TF over GST control)"
same,binding signal,ELF4,"1.23 fold enrichment (6-mer frequency, TF over GST control)"
same,binding signal,ELK4,"1.2 fold enrichment (6-mer frequency, TF over GST control)"
same,binding signal,ETV2,"1.17 fold enrichment (6-mer frequency, TF over GST control)"
same,binding signal,ELF3,"1.21 fold enrichment (6-mer frequency, TF over GST control)"
same,binding signal,CRX,"2.72 fold enrichment (6-mer frequency, TF over GST control)"
same,binding signal,ETV1,"1.16 fold enrichment (6-mer frequency, TF over GST control)"
